Screens (PubChem BioAssay)
D3 ag: D3 dopamine receptor (human) agonism | P35462 | D3R DiscoveRx beta-arrestin cells, luminescence, 90 min | max activation, % | actives 0.58% (n = 410,000); in the data active = max activation above about 30%
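Agonist-mode cell screen: cells plated at 1500/well and incubated overnight at 37 °C, then exposed to library compounds for 90 min at 37 °C. Detection reagent was added for 30–60 min at room temperature, and luminescence was read.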
D1 ag: activates the human D1 dopamine receptor; activation, % at 2 µM; P21728; HEK293 T-REx D1 cells, calcium flux, agonist mode; actives 1% (n = 360,000); in the data active = activation above about 30%
Target sequence (P21728 whole entry, looked up): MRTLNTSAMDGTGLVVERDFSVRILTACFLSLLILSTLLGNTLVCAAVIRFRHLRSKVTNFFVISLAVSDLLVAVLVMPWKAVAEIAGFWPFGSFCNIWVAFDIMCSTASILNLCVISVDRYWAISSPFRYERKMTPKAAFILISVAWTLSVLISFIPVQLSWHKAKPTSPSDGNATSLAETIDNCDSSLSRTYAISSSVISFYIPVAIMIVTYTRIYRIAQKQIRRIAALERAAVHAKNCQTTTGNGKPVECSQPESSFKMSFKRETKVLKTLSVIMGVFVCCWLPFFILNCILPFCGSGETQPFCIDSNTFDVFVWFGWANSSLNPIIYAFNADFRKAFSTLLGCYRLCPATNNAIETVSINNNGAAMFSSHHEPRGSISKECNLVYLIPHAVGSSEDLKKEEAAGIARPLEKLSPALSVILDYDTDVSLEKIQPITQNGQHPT
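Inducible HEK293 T-REx D1 cells, force-coupled to calcium signalling, were plated at 4000 cells/well with tetracycline and held overnight at 30 C. After no-wash calcium dye loading, compound-evoked calcium rise over 180 s flagged agonists.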
D1 antag: antagonists of human D1 dopamine receptor | P21728 | HEK293 TREx D1 cells, calcium flux, dopamine EC80; stronger effect = lower value | activity change, negative = inhibition, % at 10 µM | actives 3.2% (n = 360,000) | AID 504652; in the data active = activity change below about -30%
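Cells carrying a force-coupled, tetracycline-inducible human D1 receptor report calcium flux. Each well gets a 10 s baseline, compound with 180 s monitoring, then an EC80 dopamine stimulus with a second 180 s kinetic read.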
D1 PAM: human D1 dopamine receptor positive modulation; HEK293 TREx D1 cells, calcium flux, dopamine EC20 potentiation; AID 504651; P21728; actives 0.036% (n = 360,000); potentiation, % at 10 µM; in the data active = potentiation above about 30%
DRD3 antagonist: D3 dopamine receptor (human) antagonism | D3R cells, DiscoveRx beta-arrestin luminescence, antagonist mode; stronger effect = lower value | max response, negative = inhibition, % | actives 2.5% (n = 360,000) | AID 652054; in the data active = max response below about -50%; inconclusive = no clear call, values can overlap the other calls
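Cells expressing the human receptor were seeded at 1500 cells/well, incubated overnight at 37 degrees C in 5% CO2, then exposed to library compounds with dopamine controls for 90 minutes at 37 degrees C before luminescent detection.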
Each line names hits and unclear results; the compound was inactive in the other large screens. Hits are enriched below; roughly 6% of the tested compounds scored in any of these assays.

COc1ccc(CCNC(=O)c2cccc(-n3cnnn3)c2)cc1	none (no result: D1 ag, D1 antag, D1 PAM)
CCN(CC)C(C)CN1c2ccccc2Sc2ccccc21 (centres undefined)	none (no result: D1 ag, D1 antag, D1 PAM, DRD3 antagonist)
OC(CN1CCCCC1)Cn1c2ccc(Cl)cc2c2cc(Cl)ccc21 (centres undefined)	D1 ag 35.4, DRD3 antagonist inconclusive
CCN(CC)CCNCC(O)(c1ccc(Cl)cc1)c1ccc(Cl)cc1	D1 ag 32, DRD3 antagonist -60
COc1ccc(C2NC(=S)NC(C)=C2C(=O)c2ccccc2)cc1OC (centres undefined)	none
Cc1ccccc1NC(=O)Cn1c(CCC(=O)O)ccc1-c1cccs1	D1 antag -42
CCOC(=O)/C(=C\c1ccc(OC)c(OC)c1)C(=O)c1cccnc1	DRD3 antagonist -50.1
O=C(O)[C@@H]1C[C@H](CP(=O)(O)O)CCN1	none (no result: D1 ag, D1 antag, D1 PAM, DRD3 antagonist)
COc1ccc2nc(N3C(=O)CNC3=S)sc2c1	D1 antag -40.5
O=C(Nc1ccccc1-c1ccccc1)NC1CC2CCCC(C1)N2Cc1ccc(F)cc1 (centres undefined)	DRD3 antagonist -101
CCOC(=O)c1ccc(NC(=S)NCCc2ccccc2)cc1	D1 antag -38
CC(=O)c1ccc(NC(=O)Cn2nc(C(F)(F)F)c3c2CCC3)cc1	none (no result: DRD3 antagonist)
CCCCNCCOCCOc1ccc(Cl)cc1Br	D1 antag -41.3, DRD3 antagonist -87.1
O=C(CN1CCSc2ccccc21)NCc1ccccc1F	none (no result: DRD3 antagonist)
COc1cc(S(=O)(=O)N2CCN(Cc3cccs3)CC2)ccc1NC(C)=O	none (no result: D1 PAM)
COc1cccc(N2CCN(c3c4c(nc5ncnn35)CCC4)CC2)c1	D1 antag -30
O=C(Nc1ccc(F)c(Cl)c1)C1CC(=O)N(Cc2ccco2)C1 (centres undefined)	D1 antag -42.9
COc1cc(/C=N/O)cc(Cl)c1OC	D1 ag 89
COc1cccc(-c2cnc3c(NC=O)cc(-c4cccc(C(=O)N(C)C)c4)cn23)c1	D3 ag 72 (no result: D1 ag, D1 antag, D1 PAM)
COc1ccc(OC)c(-c2cc(C(=O)Nc3cnn(Cc4ccc(Cl)cc4Cl)c3)no2)c1	none (no result: DRD3 antagonist)
CSc1cc(C)c(OCC(=O)Nc2ccc(NC(C)=O)cc2)c(C)c1	DRD3 antagonist -52
CC1=Nc2ccccc2/C1=C\c1nc(-c2ccc(C(F)(F)F)cc2)oc1O	D1 ag 79
CN(c1nnc(NC(=O)Nc2ccccc2C(F)(F)F)s1)C1CCCCC1	none (no result: DRD3 antagonist)
O=C(NCCS(=O)(=O)N1CCN(c2ccccc2F)CC1)c1ccc(F)c(F)c1	D1 antag -33.3
CN(C)CCN(Cc1ccco1)C(=O)c1oc2ccccc2c1NC(=O)c1ccccc1	D1 antag -42.1 (no result: DRD3 antagonist)
COc1cc(/C=N/NC(=O)c2cc(-c3ccccc3)nc3ccccc23)ccc1O	none
CCn1ncc(C2=NOC(C(=O)NCC(C)C)C2)c1C (centres undefined)	none
COc1ccc(/C=C/C(=O)NC(=S)Nc2ccc(S(=O)(=O)Nc3nccnc3OC)cc2)cc1	DRD3 antagonist -62
CCN1CCN(c2nc3ccccn3c(=O)c2/C=C(\C#N)S(=O)(=O)c2ccccc2)CC1	D1 antag -66
CCCC(=O)N(c1ccc2oc3c(c2c1)CCCC3)S(=O)(=O)c1cc(C)ccc1C	D1 antag -46 (no result: DRD3 antagonist)
CC(=O)Nc1ccc(C(=O)OCC(=O)c2cccc([N+](=O)[O-])c2)cc1	none
CC(NC(=O)CCCn1c(=O)c2cccn2c2cccnc21)c1ccccc1 (centres undefined)	none (no result: DRD3 antagonist)
Cc1nn(C(C)C(=O)NCc2cccc(F)c2)c(=O)c2c1sc1ccccc12 (centres undefined)	none (no result: DRD3 antagonist)
CCOc1ccccc1NC(=O)CCc1c(C)nn(-c2ccc(N3CCOCC3)nn2)c1C	D1 antag -68 (no result: DRD3 antagonist)
O=S(=O)(CC(CN1CCCCC1)N1CCCCC1)c1ccc2ccccc2c1 (centres undefined)	DRD3 antagonist -85.0
CSc1nnc(NC(=O)c2nc(S(=O)(=O)Cc3ccccc3)ncc2Cl)s1	DRD3 antagonist inconclusive
O=C1CCCN1c1cc(Cl)cc(Cl)c1	DRD3 antagonist -55
CCc1ccc(S(=O)(=O)/N=C2/C=C(Sc3ncn[nH]3)C(=O)c3ccccc32)cc1	DRD3 antagonist -80
Cc1cc(C(=O)CSc2nc(N)cc(=O)[nH]2)c(C)n1CCc1ccc(F)cc1	none
